In the supplement of paper PMC10646978:
± gives the standard deviation.

How the values were obtained:
Details in all cases: modulator concentration 10 µM
[1] = tested on: RAW-Dual (murine macrophage reporter line); assay: NF-kB reporter (SEAP) activity fold change vs agonist alone; higher = enhanced NF-kB activity
How it was run: (§1)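 Overnight stimulation with a PRR agonist followed pre-incubation for 1 hour at 37 °C with compound at 10 μM final. This was done in RAW-Dual murine macrophage reporter cells seeded at 50 000 per well in 384-well plates. NF-κB (SEAP, QUANTI-Blue absorbance at 620 nm) and IRF (Lucia luciferase, QUANTI-Luc luminescence) were read from the supernatant. Each reporter's fold change relative to the mean agonist-only control on the same plate was averaged over replicate plates.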

[2] = tested on: RAW-Dual (murine macrophage reporter line); assay: IRF reporter (Lucia luciferase) activity fold change vs agonist alone; higher = enhanced IRF activity
How it was run: as §1

[3] = tested on: RAW-Dual (murine macrophage reporter line); assay: viability score (confluency relative to resting cells, overnight) (fraction); higher = more viable, active = viable (0.7 or more)
How it was run: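 RAW-Dual macrophages in 384-well plates were incubated overnight with compound, final concentration 10 μM. Confluency images from IncuCyte were processed in IncuCyte software into two masks covering all imaged wells. The viability score is each well's confluency relative to resting cells, and a compound met the cutoff when both masks exceeded 70% of resting cells.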

[4] = agonist: CpG ODN 1826 0.5 ug/mL

SMILES	NF-kB reporter [1, 4]	NF-kB reporter ([1]; agonist: LPS 0.1 ug/mL)	NF-kB reporter ([1]; agonist: MPLA […])	IRF reporter ([2]; agonist: 3'3'-cGAMP 10 ug/mL)	IRF reporter ([2]; agonist: LPS 0.1 ug/mL)	IRF reporter ([2]; agonist: MPLA […])	viability score [3]
CCn1nnc2c(NCCc3c[nH]c4ccccc34)ncnc21	0.961 ± 0.042	1.09 ± 0.1	1.09 ± 0.058	0.768 ± 0.043	1.05 ± 0.15	1.11 ± 0.32	0.958 (active)
CC(C)(C)c1ccc(-c2nc(-c3cccc([N+](=O)[O-])c3)no2)cc1	1.06 ± 0.1	0.972 ± 0.091	0.964 ± 0.025	1.02 ± 0.071	1.01 ± 0.098	1.05 ± 0.17	0.995 (active)
Cc1cc(OCC(O)CN2CCCCC2C)cc(C)c1Cl.Cl (stereo unspecified)	0.79 ± 0.15	0.97 ± 0.08	0.796 ± 0.048	0.955 ± 0.048	1.2 ± 0.17	1.25 ± 0.23	0.923 (active)
CCOCC(=O)Nc1nc2c(C(F)(F)F)cccc2s1	1.16 ± 0.067	0.964 ± 0.11	1.06 ± 0.052	0.969 ± 0.039	1.04 ± 0.048	1.03 ± 0.14	0.989 (active)
Cc1c(C)n2c3c(=O)n(Cc4ccccc4F)c(=O)n(C)c3nc2n1CCCN1CCOCC1	0.843 ± 0.062	1.1 ± 0.087	0.958 ± 0.052	1.11 ± 0.089	1.06 ± 0.14	1.05 ± 0.37	1.01 (active)
CN(C)CCC=C1c2ccccc2CCc2ccccc21.Cl	0.903 ± 0.19	1.26 ± 0.48	1.21 ± 0.17	0.423 ± 0.017	1.31 ± 0.44	1.12 ± 0.084	0.412 (inactive)
CCCC1=NN2C(=N)C(=Cc3ccc(OCc4ccc(F)cc4)c(OCC)c3)C(=O)N=C2S1	0.992 ± 0.1	1.03 ± 0.057	0.97 ± 0.084	0.965 ± 0.04	1.59 ± 0.17	1.19 ± 0.073	1.01 (active)
O=C1CN(CCC2=CCCCC2)C2CS(=O)(=O)CC2N1c1ccc(Cl)cc1 (stereo unspecified)	1.01 ± 0.12	1.07 ± 0.089	0.849 ± 0.071	0.786 ± 0.051	0.892 ± 0.078	1 ± 0.13	1.01 (active)
CN(C)CCNC(=O)C(=O)NC(c1ccccc1)c1ccccc1	1.03 ± 0.11	1.01 ± 0.089	0.95 ± 0.027	0.998 ± 0.042	1.03 ± 0.091	0.962 ± 0.12	0.996 (active)
COc1cccc(NC(=O)CN(c2cccc(Br)c2)S(C)(=O)=O)c1	0.906 ± 0.085	0.998 ± 0.074	0.919 ± 0.036	0.848 ± 0.092	0.937 ± 0.11	0.876 ± 0.078	0.998 (active)
O=C1CCC(=O)N1C1CC2CCC(C1)N2C(=O)c1cnccn1 (stereo unspecified)	0.892 ± 0.056	0.903 ± 0.081	1.06 ± 0.057	1.03 ± 0.053	1.22 ± 0.19	1.31 ± 0.41	0.954 (active)
CCOC(=O)c1c(C)nn(C2CCCCC2)c1N	1.1 ± 0.1	1.02 ± 0.049	1.09 ± 0.099	0.954 ± 0.044	1.2 ± 0.075	1.37 ± 0.12	1.02 (active)
NC(=O)CSc1nc2ccccc2[nH]1	1.1 ± 0.088	1.07 ± 0.081	0.998 ± 0.037	0.985 ± 0.16	1.09 ± 0.13	0.992 ± 0.16	0.997 (active)
